DT40 TDP1 no CPT – qHTS for Inhibitors of human tyrosyl-DNA phosphodiesterase 1 (TDP1): qHTS in cells in absence of CPT. DT40 Tdp1-/- hTDP1 cells, no CPT, ATP luminescence, 48 h. Potency, µM (titrated, usually from 46.2 µM), for inactives: at the top dose activity change, negative = growth inhibition, most hits filed as inhibitors. 420,000 compounds, 15% hits; note: potency is the fitted concentration of half-maximal effect; nearly all actives have a fitted effect of over 55% in size
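DT40 Tdp1-/-;hTDP1 cells, no CPT (DMSO vehicle only), 400 cells/well; compounds pin-transferred; ≥48 hr, 37 °C; CellTiter-Glo 30 min RT dark, luminescence read.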
HT1080NT lethal – qHTS for induction of synthetic lethality in tumor cells producing 2HG: qHTS for the HT-1080-NT fibrosarcoma cell line; HT-1080-NT fibrosarcoma viability, CellTiter-Glo ATP luminescence, 48 h; Potency, µM (titrated, usually from 46.1 µM), without a hit: top-dose activity, negative = less viability, hits mostly cytotoxic; 360,000 compounds, 1.6% hits; AID 686970, 2013;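 note: NT is the 2HG producing partner of a matched IDH1 knockdown line; potency is the fitted concentration of half-maximal effect; 0% = DMSO-treated cells and -100% = media-only wells without cells; nearly all actives have a fitted effect of over 55% in size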
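Viability of the 2HG-overproducing fibrosarcoma line after 48 hours of compound exposure at 37 degrees C was determined by luminescence with CellTiter-Glo, and concentration-effect curves were then fitted and categorized.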
IL1B secr inh – qHTS for Inhibitors of Inflammasome Signaling: IL-1-beta AlphaLISA Primary Screen | AID 743279, 2014 | activity change, % at 57.5 µM | 360,000 compounds, 4.7% hits | THP-1 LPS/ATP IL-1B secretion, AlphaLISA, 16 h; hits give low values; in the data active = activity change below about -50%; inconclusive = mostly about -30% to -49%
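THP-1 cells pretreated 1 hr with compounds (up to 57.5 uM final), then stimulated with LPS (250 ng/mL final) plus ATP (1.25 mM final); secreted IL-1B measured by AlphaLISA after 16 hr, decreased signal indicating inhibition.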
DT40 TDP1 CPT – qHTS for Inhibitors of human tyrosyl-DNA phosphodiesterase 1 (TDP1): qHTS in cells in presence of CPT. Potency, µM (series often up to 46.2 µM), inactives show at the top dose activity change, negative = growth inhibition, hits mostly inhibitors. chicken DT40 Tdp1-/-;hTDP1 cells + 20 nM CPT, ATP luminescence, 48 h. 420,000 compounds, 12% hits; note: potency is the fitted concentration of half-maximal effect; nearly all actives have a fitted effect of over 55% in size
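Cell growth measured by CellTiter-Glo luminescence after a minimum 48 h, 37 C compound exposure with 20 nM CPT in Tdp1-knockout DT40 cells stably expressing hTDP1, seeded 400/well; qHTS titration format.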
HT1080 IDH1KD tx – qHTS for induction of synthetic lethality in tumor cells producing 2HG: qHTS for the HT-1080-IDH1KD cell line | HT-1080 IDH1 knockdown viability, ATP luminescence, 48 h | 360,000 compounds, 2% hits | Potency, µM (highest dose often 46.1 µM), for the others: top-dose activity, negative = toxicity, most hits filed as cytotoxic;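 note: potency is the fitted concentration of half-maximal effect; 0% = DMSO wells and -100% = cell-free medium wells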
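Cytotoxicity counter-line: IDH1KD HT-1080, 48 h, CellTiter-Glo. Curves classed by r2, magnitude and activity.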
12-LOX inh – Primary qHTS assay for inhibitors of human arachidonate 12S-lipoxygenase (ALOX12): Round 2. Potency, µM (top dose mostly 108 µM), inactives show at the highest dose activity change, negative = inhibition, usual class: inhibitors. 580,000 compounds, 1.1% hits. purified 12hLO, xylenol orange hydroperoxide absorbance; note: potency is the fitted concentration of half-maximal effect
Target sequence (P18054 whole entry, looked up): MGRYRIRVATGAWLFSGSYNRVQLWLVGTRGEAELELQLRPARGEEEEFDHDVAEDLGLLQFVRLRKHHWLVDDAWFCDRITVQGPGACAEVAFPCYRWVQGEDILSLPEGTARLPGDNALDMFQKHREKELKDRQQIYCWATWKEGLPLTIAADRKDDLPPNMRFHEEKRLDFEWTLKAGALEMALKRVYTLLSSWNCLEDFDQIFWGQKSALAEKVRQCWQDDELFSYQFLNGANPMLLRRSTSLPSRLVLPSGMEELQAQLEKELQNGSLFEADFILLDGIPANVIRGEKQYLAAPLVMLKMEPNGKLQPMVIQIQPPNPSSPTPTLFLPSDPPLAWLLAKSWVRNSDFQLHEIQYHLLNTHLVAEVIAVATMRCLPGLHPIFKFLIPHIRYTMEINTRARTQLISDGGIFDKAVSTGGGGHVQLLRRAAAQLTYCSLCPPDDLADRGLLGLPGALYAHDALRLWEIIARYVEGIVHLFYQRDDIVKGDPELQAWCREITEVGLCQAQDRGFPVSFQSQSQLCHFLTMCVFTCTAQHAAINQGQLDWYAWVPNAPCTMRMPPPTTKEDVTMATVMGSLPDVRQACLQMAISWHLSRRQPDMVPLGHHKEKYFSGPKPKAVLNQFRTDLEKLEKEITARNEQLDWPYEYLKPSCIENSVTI
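Purified human 12hLO at 150 nM in 25 mM Hepes, 0.01% Triton X-100, pH 7.0, preincubated 15 min at room temperature with compound. Reaction started with 40 uM arachidonic acid, 30 min at room temperature. Hydroperoxide measured by Fe-xylenol orange, 573/405 nm absorbance ratio.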
* marks the source's active call; other numbers are inactive results; ? = inconclusive; . = no result shown; [ ] = another dose, or the depositor's remark. Many of the other results were omitted from the sample, so hits are more common in it than they were. Unless noted, calls come from the whole dose curve; as a rule, active = well fitted curve in the direction sought with a large enough effect; inconclusive = small, poorly fitted or top-dose-only effect, or another doubt; inactive = no such curve, though single readings can be large; an effect the other way counts as inactive or inconclusive. Unless noted, % is set by controls: 0 for no effect and ±100 for the full control effect.

SMILES	DT40 TDP1 no CPT	HT1080NT lethal	IL1B secr inh	DT40 TDP1 CPT	HT1080 IDH1KD tx	12-LOX inh
COc1ccc(S(=O)(=O)Nc2cc3c(C(C)=O)c(C)oc3c3ccccc23)cc1	0.65µM*	1.3µM*	74	0.65µM*	0.52µM*	40%
COc1ccccc1C(=O)NNC(=S)NC(=O)c1cccs1	.	.	.	.	.	95%
O=C(CNC(=O)c1ccccc1F)Nc1ccccc1C(F)(F)F	-1%	2%	14	20%	11%	1%
CCCOc1ccc(CSCCNC(=S)Nc2ccccc2)cc1	23µM*	-8%	18	26µM*	-24%	?
CC(=O)c1ccc(N2CCN(C(=S)Nc3ccccc3)CC2)cc1	21µM*	14%	-10	?	8%	0%
Cn1cccc1C1CCCCCN1S(=O)(=O)c1ccc(S(=O)(=O)N2CCCC2)cc1 (stereo not drawn)	.	.	.	.	.	-13%
CCc1sc(Nc2cccc(C)c2)nc1-c1cc2cccc(OC)c2oc1=O	21µM*	.	.	?	.	-22%
Cc1cccc(C(=O)Nc2ccc(CCC(=O)N(C)C)cc2)c1	.	.	.	.	.	7%
C[S+](=O)([O-])N1CCN(c2ccc(C=O)cc2)C(=O)C1	.	.	.	.	.	6%[12.5 µM]
Cc1cc(C)cc(C(=O)N(NC(=O)Nc2ccc(Cl)cc2)C(C)(C)C)c1	?	-17%	-30	15µM*	-23%	30%
COc1cc(OC)c(C2=NOC(C(=O)N3CCCc4ccccc43)C2)cc1Cl (stereo not drawn)	?	6%[9.24 µM]	-25	13µM*	3%	-1%
CC1=C[C@@H](CNS(=O)(=O)c2ccccc2)[C@H](C(C)C)C[C@H]1CC(=O)NCCN(C)C	.	.	.	.	.	21%
Cc1nc(N)sc1-c1csc(Nc2ncccn2)n1	18µM*	?	-81*	16µM*	21µM*	-23%
COc1cc(/C=C2\S/C(=N/S(=O)(=O)c3ccc(C)cc3)NC2=O)c([N+](=O)[O-])cc1OC	-3%	0%	-6	-5%	2%	?
O=C(Nc1ccc2c(c1)OCO2)N1CCN(S(=O)(=O)c2ccc(Cl)cc2)CC1	-10%	3%	-9	?	13%	0%
COC(=O)c1scc(-c2ccc(C)cc2)c1S(=O)(=O)Nc1cc(OC)c(OC)c(OC)c1	?	.	.	21µM*	.	-26%
Nc1nc(-c2ccc([N+](=O)[O-])cc2)cs1	-4%	-7%	4	-16%	-1%	?
Cc1cccnc1NC(=O)c1ccc([N+](=O)[O-])o1	?	-1%	?	?	16%	-8%
CCOC(=O)c1ccc(NC(=O)Nc2cc3c(cc2N2CCCC2)n(C)c(=O)n3C)cc1	23µM*	.	.	?	.	-18%
O=C(CN1c2ccccc2Sc2ccccc21)NNC(=S)Nc1ccc(Cl)cc1	-15%	?	-8	0%	?	14µM*
O=C(OCc1ccccc1)N1CCC2CC1c1ccc(N3CCN(Cc4ccccc4)CC3)cc12 (stereo not drawn)	.	.	.	.	.	3%
COc1ccc(C(=O)N2CCN(C(=O)C3COc4ccccc4O3)CC2)cc1OC (stereo not drawn)	4%	28%	0	-8%	15%	1%
Cc1cccc(C(=O)N2C[C@@H](CO)[C@H](c3ccccn3)C2)n1	.	.	.	.	.	55%
CCOCCOC1CCN(C(=O)c2ccco2)CC1	.	.	.	.	.	26%
CC(=O)N1CCN(CC(O)COc2ccc(Br)cc2)CC1 (stereo not drawn)	?	1%	26	-1%	8%	0.35µM*
SMILES	DT40 TDP1 no CPT	HT1080NT lethal	IL1B secr inh	DT40 TDP1 CPT	HT1080 IDH1KD tx	12-LOX inh
Cc1occc1C(=O)N/N=C/c1cccnc1	-15%	-4%	13	-14%	-16%	2%[57.4 µM]
Cc1ccc(NC(=O)CSc2nc3nc(C)c(Cc4ccccc4)c(C)n3n2)cc1	?	.	.	?	.	0%
C=C(C)Cn1c(SCC(=O)c2ccc(OC)cc2)nc2sc3c(c2c1=O)CCCC3	12µM*	.	.	10µM*	.	6%
Cc1cc(NC(=O)/C=C/c2ccc(F)cc2)n(-c2nc3ccccc3[nH]2)n1	15µM*	-13%	7	?	-3%	-8%
Cc1ccccc1OCC(=O)Nc1ccccc1-c1ccccc1NC(=O)COc1ccccc1C	15µM*	9%	-5	?	1%	-27%
C=C(C)CN(CC)C(=O)c1scnc1C	.	.	.	.	.	-51%
N#Cc1ccc(C(=O)N(Cc2cccs2)C2CC2)cc1	.	.	.	.	.	-24%
CCCc1nc2ccccc2c(C(=O)OCC(=O)Nc2cccc(S(=O)(=O)N3CCOCC3)c2)c1CC	?	?	-10	12µM*	?	0%
Cc1ccc(S/C(=N/S(=O)(=O)c2ccc(Cl)cc2)c2ccccc2)cc1	10µM*	.	.	11µM*	.	.
O=C(CCc1nc2sc3c(c2c(=O)[nH]1)CCCC3)N1CCCCC1	.	.	.	.	.	15%
O=C(OCc1ccccc1)c1cnc(Cl)c(Cl)c1	0%	0%	-4	-1%	7%	10%
Cc1nn(C)c(C)c1Nc1ccc(N2C(=O)C3CC=CCC3C2=O)cc1[N+](=O)[O-] (stereo not drawn)	?	0%	47	?	-22%	-4%
COC(=O)c1c(-c2cccs2)csc1NC(=O)c1cccc(Cl)c1	-27%	.	.	?	.	6%

High-throughput results deposited in PubChem by National Center for Advancing Translational Sciences (NCATS).
